From PubChem BioAssay (NCATS)
Values without a mark were called inactive. Records with an inconclusive call do not appear. The source made the active and inactive calls. Unless noted, the call rests on the fitted dose curve; in most records, active means well fitted curve in either direction with a large enough effect (not every such curve was filed as active); inconclusive means small, poorly fitted or top-dose-only effect, or another doubt; inactive means flat fitted curve, though single readings scatter.

Assays:
[1] = biological target: Lysosomal acid glucosylceramidase (Homo sapiens) (UniProt P04062); experiment: Glucocerebrosidase-p2 (AID 348; in the data active means potency below about 10 µM; further: potency means the concentration at half of the fitted maximal effect); settings: purified GBA, blue fluorogenic substrate, 40 min
Lysosomal acid glucosylceramidase (Homo sapiens), sequence (P04062 whole entry, looked up): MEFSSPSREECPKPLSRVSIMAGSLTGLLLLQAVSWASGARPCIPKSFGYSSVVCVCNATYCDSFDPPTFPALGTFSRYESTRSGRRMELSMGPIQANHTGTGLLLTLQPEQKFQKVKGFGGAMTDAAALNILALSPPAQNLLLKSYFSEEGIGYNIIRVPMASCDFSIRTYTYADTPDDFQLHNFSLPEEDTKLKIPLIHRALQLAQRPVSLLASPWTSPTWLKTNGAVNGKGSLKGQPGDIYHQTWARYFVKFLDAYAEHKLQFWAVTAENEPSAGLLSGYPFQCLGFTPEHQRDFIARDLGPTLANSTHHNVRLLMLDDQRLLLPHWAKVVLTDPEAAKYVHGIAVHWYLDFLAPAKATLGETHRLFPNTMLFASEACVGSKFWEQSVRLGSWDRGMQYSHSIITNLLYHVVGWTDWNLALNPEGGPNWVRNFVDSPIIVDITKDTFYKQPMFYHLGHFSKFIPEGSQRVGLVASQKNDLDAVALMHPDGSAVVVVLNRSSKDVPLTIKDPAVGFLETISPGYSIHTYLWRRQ
Outline: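 Normal human glucocerebrosidase (0.2 nM) with blue fluorogenic substrate (80 uM final) in citrate/phosphate pH 5.9 with 10mM sodium taurocholate, 0.01% tween-20; 40 min RT, NaOH/glycine stop; fluorescence Ex 365/Em 440; AC50 from a titration from 0.6 nM upwards.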

[2] = AP1 Signaling Pathway (AID 357); settings: ME-180 AP-1-bla reporter, EGF-induced, beta-lactamase ratio, 5 h; at 7.69 µM (top of the series) unless noted;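 further: ME-180 reporter cells stimulated with EGF at its EC50 level; on the % scale 0 is the no-effect control and ±100 the full control effect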
Outline: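 Beta-lactamase reporter under AP-1 response element, ME-180 background. Stimulus: EC50 EGF. Compound exposure 5 h, 37 °C. Detection: CCF4, 2.5 h RT, 460/530 nm. Values: AC50 from titration.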

[3] = biological target: Cytochrome P450 1A2 (Homo sapiens) (UniProt P05177); experiment: p450-cyp1a2 (AID 410; calls by dose curve; further: potency means the concentration at half of the fitted maximal effect;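 on activity change, negative = inhibition: -100% = full effect of reference inhibitor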); settings: recombinant CYP1A2, luciferin-ME demethylation, luminescence; series mostly up to 11.4 µM
Cytochrome P450 1A2 (Homo sapiens), sequence (P05177 whole entry, looked up): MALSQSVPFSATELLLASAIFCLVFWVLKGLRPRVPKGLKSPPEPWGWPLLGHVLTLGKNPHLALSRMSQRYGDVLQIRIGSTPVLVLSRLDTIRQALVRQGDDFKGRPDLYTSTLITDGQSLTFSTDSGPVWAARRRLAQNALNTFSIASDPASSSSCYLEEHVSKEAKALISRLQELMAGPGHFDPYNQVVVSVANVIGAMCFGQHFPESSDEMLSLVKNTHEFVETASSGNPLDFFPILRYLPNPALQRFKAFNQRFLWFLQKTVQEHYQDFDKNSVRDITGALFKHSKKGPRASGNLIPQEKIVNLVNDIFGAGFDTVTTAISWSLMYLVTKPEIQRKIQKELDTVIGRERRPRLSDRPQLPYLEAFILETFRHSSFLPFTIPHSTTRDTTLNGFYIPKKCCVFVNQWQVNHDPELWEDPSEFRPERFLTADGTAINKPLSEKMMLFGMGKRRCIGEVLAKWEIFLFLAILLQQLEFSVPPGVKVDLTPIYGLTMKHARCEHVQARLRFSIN
Outline: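 Luminescent demethylation readout: Luciferin-ME (100uM, equal to Km) turned over by 20nM CYP1A2 for 60 min at room temperature after NADPH regeneration addition, following 10 min compound preincubation. Normalization used 57 uM furafylline as full inhibition.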

[4] = NFAT Signaling Pathway (AID 444); settings: Jurkat NFAT-bla M1, carbachol, beta-lactamase ratio, 5 h; at 7.69 µM (top of the series) unless noted;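 further: carbachol stimulus at about its EC50 of 1 µM final; on the % scale 0 is the no-effect control and ±100 the full control effect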
Outline: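 Jurkat cells with NFAT-driven β-lactamase reporter and co-expressed M1 receptor, stimulated with carbachol (final 1 uM, ~EC50), compound titration, 5 h at 37 °C. CCF4 loaded 1 h at RT; 460/530 nm ratio gave %activity and AC50.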

[5] = Stat Signaling Pathway (AID 446); settings: ME-180 SIE beta-lactamase reporter, IL-6 stimulated, 5 h; at 7.69 µM (top of the series) unless noted;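 further: ME-180 cervical cancer cells given 40 pM IL-6 alongside compound; SIE-controlled beta-lactamase reporter measured as 460/530 nm FRET emission ratio; on the % scale 0 is the no-effect control and ±100 the full control effect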
Outline: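 Overnight-plated ME-180 cells bearing a STAT Inducible Element beta-lactamase reporter; 5 h co-exposure to compound and 40 pM IL-6; values normalized to 300 pM IL-6 and 125 nM JAK inhibitor controls.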

[6] = biological target: Glucocorticoid receptor (Homo sapiens) (UniProt P04150); experiment: GR-GFP Redistribution (AID 450;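 active means compounds whose dose series gives a full or clear partial fitted curve of increased nuclear translocation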; further: potency means the concentration at half of the fitted maximal effect); settings: U2OS GR-GFP nuclear translocation, laser cytometry, 2 h
Glucocorticoid receptor (Homo sapiens), sequence (P04150 whole entry, looked up, the tested form may be a part): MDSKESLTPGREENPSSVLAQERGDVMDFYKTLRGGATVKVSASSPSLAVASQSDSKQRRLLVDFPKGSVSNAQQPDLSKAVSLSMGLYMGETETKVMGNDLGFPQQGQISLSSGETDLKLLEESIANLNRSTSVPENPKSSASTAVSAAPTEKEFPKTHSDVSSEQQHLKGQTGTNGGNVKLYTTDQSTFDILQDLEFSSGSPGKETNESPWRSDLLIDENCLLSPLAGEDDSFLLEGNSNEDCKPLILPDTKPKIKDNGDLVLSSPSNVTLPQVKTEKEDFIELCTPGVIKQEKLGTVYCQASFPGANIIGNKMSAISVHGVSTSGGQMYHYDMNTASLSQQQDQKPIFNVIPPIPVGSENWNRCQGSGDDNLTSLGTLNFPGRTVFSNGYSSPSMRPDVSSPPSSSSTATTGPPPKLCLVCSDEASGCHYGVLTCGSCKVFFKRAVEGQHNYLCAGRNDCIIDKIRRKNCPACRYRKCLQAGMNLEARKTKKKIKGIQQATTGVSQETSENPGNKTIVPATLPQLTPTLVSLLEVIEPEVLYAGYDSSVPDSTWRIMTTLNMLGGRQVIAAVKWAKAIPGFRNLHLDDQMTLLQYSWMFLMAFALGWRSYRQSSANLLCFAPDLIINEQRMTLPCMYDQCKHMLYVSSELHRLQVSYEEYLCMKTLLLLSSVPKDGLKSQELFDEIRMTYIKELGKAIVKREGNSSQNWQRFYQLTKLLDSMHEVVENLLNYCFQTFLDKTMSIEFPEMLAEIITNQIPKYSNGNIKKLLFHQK

[7] = biological target: Glucocorticoid receptor (Homo sapiens) (UniProt P04150); experiment: GR-EFC Redistribution (AID 451; calls by dose curve; further: potency means the concentration at half of the fitted maximal effect); settings: CHO-K1 GR-EFC translocation, beta-gal luminescence, 2 h
Outline: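 CHO-K1 cells expressing nuclear EA and GR-ED fragments of b-gal; compounds titrated up to 46 uM final, 2 h at 37 C. GR nuclear translocation read as complemented b-gal luminescence after 1 h RT detection.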

[8] = biological target: Mitogen-activated protein kinase 10 (Mus musculus) (UniProt Q61831); experiment: JNK3 AlphaScreen Assay (AID 530); settings: JNK3 lysate, c-Jun phosphorylation; series mostly up to 11.4 µM;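 further: kinase came from lysate of stimulated human HepG2 cells; signal reports phosphorylation of biotinylated GST-cJun 1-79 at Ser73 with 10 µM ATP; on the % scale 0 is the no-effect control and ±100 the full control effect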
Outline: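 Activity was read by AlphaScreen after JNK3-containing HepG2 lysate (cytokine pre-activated) phosphorylated biotinylated GST-cJun with 10 uM ATP at room temperature. Phospho-Ser73 cJun antibody with Protein-A acceptor beads provided detection.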

[9] = biological target: 3',5'-cyclic-AMP phosphodiesterase 4B (Homo sapiens) (UniProt Q07343); experiment: qHTS Assay for Inhibitors of PDE-IV (AID 607; active means well fitted activation curve with a large enough effect in the main read-out, with a control signal flat, not every such curve was filed as active; further: % of control where 0% means no effect); settings: HEK293 ACTOne CNG channel cells, membrane potential fluorescence; series mostly up to 22.9 µM
3',5'-cyclic-AMP phosphodiesterase 4B (Homo sapiens), sequence (Q07343 whole entry, looked up): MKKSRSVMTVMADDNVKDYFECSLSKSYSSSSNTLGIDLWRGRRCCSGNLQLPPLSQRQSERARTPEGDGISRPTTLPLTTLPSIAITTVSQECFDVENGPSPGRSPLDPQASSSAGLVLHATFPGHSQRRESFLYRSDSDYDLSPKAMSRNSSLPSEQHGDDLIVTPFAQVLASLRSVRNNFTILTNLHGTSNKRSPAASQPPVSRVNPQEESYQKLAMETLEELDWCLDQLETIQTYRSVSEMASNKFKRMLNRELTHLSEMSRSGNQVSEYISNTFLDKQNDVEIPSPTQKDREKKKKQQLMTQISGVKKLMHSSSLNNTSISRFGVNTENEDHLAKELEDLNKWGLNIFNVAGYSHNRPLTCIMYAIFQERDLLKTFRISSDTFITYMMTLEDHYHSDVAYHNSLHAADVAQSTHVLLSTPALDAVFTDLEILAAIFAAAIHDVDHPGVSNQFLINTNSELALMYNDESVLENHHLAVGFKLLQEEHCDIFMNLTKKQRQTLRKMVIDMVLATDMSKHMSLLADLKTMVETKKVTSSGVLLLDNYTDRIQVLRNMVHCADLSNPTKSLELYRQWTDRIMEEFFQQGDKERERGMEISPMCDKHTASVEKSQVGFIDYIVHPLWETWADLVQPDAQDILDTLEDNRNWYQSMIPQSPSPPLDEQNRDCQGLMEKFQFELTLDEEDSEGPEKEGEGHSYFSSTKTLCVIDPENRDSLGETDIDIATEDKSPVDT
Outline: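 Live HEK293 cells with a modified cyclic nucleotide-gated (CNG) channel report intracellular cAMP via membrane-potential dye fluorescence (ex 535/em 590 nm). Endogenous PDE-IV was targeted. Compounds were tested at up to 22.9 uM final; RO 20-1724 100 uM served as control.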

[10] = biological target: Cytochrome P450 2C19 (Homo sapiens) (UniProt P33261); experiment: qHTS Assay for Inhibitors and Substrates of Cytochrome P450 2C19 (AID 899; active means well fitted inhibition curve with a large enough effect; further: nearly all actives have a fitted effect of over 60% in size; further: potency means the concentration at half of the fitted maximal effect); settings: recombinant CYP2C19, luciferin-H EGE luminescence; series mostly up to 11.4 µM
Cytochrome P450 2C19 (Homo sapiens), sequence (P33261 whole entry, looked up): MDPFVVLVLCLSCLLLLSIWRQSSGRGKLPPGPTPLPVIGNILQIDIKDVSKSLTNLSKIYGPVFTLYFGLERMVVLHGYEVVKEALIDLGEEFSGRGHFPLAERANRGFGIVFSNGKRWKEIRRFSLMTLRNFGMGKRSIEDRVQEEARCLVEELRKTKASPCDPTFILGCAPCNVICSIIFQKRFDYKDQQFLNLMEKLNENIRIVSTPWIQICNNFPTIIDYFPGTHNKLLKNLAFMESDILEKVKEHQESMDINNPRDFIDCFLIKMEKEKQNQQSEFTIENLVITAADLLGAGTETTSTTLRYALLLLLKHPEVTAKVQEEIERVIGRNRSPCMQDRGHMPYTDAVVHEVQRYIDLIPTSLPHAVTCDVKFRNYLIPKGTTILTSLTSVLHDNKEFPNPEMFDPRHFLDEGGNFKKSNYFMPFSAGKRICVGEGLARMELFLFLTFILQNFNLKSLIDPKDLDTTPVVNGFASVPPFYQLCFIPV
Outline: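 Signal comes from luciferase acting on luciferin released by CYP2C19-mediated hydroxylation of Luciferin-H EGE, 10uM (KM). Assay mix: 5nM enzyme, 50mM KPO4; 60 min at 37C with NADPH regeneration. Data normalized against 57uM ketoconazole.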

[11] = qHTS Assay for Identification of Small Molecule Agonists for Hypoxia Response Element Signaling Pathway (AID 914; active means well fitted activation curve with a large enough effect in the signal ratio, with a control signal flat, not every such curve was filed as active; the % refers to the signal ratio; further: % of control where 0% means no effect); settings: ME-180 (cervical carcinoma) HRE-bla reporter, beta-lactamase ratio, CoCl2, 17 h; activation: hits give high values
Outline: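 AC50 values come from titration-series %Activity, taken as the 460/530nm ratio of CCF4 fluorescence (excitation 405nm). CellSensor HRE-bla ME-180 cells were treated 17 hours at 37 C with compound plus an EC50 level of CoCl2.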

| SMILES | Potency [1] | activity change, negative = inhibition [2] | Potency [3] | activity change, negative = inhibition [4] | activity, negative = inhibition [5] | Potency [6] | Potency [7] | Potency [8] | Potency [9] | Potency [10] | activation [11] | activity change, negative = inhibition [3] |
| --- | --- | --- | --- | --- | --- | --- | --- | --- | --- | --- | --- | --- |
| Oc1ccccc1C(Sc1nc2ccccc2s1)Sc1nc2ccccc2s1 | > 11.4 µM | 10.8% | 1.26 µM (active) | 5.9% | -11.5% | > 46 µM | > 9.22 µM | inactive | inactive | 3.16 µM (active) | – | – |
| S=c1c2[nH]cnc2ncn1CCSc1ncnc2nc[nH]c12 | > 11.4 µM | -5.47% | inactive | 23.1% | 7.7% | > 46 µM | > 9.22 µM | inactive | inactive | inactive | – | – |
| CC(C)(Oc1ccc(-c2cccc3ccccc23)cc1)C(=O)O | > 11.4 µM | 2.76% | inactive | -8.87% | 1.48% | > 46 µM | > 9.22 µM | inactive | inactive | inactive | -19.2% | – |
| O=C(O)c1ccc(S(=O)(=O)N=Nc2c(O)[nH]c3ccccc23)cc1 | > 11.4 µM | -0.32% | inactive | 4.27% | 21.1% | > 46 µM | > 9.22 µM | inactive | inactive | inactive | – | – |
| CC(C)(C)COS(=O)OCC(C)(C)C | > 11.4 µM | -7.58% | inactive | 3.4% | 13.1% | > 46 µM | > 9.22 µM | inactive | inactive | inactive | – | – |
| Cn1c(=O)c2c(nc(N/N=C\c3ccccc3C(=O)O)n2C)n(C)c1=O | > 11.4 µM | -10.8% | inactive | 5.57% | 3.2% | > 46 µM | > 9.22 µM | inactive | inactive | inactive | – | – |
| Nc1ccn([C@H]2O[C@@H](COP(=O)(O)O)[C@@H](O)[C@H]2O)c(=O)n1 | > 11.4 µM | 5.49% | inactive | 12.4% | 4.03% | > 46 µM | > 9.22 µM | inactive | inactive | inactive | – | – |
| O=C(O)C(Cc1cccs1)C(=O)O | > 11.4 µM | 7.58% | – | 8.62% | 0.541% | > 46 µM | > 9.22 µM | inactive | inactive | inactive | – | -2.1% [at 2.29 µM] |
| C/C(=N\NC(=O)c1ccncc1)c1ccc2ccccc2c1O | > 11.4 µM | 7.91% | 3.98 µM (active) | -7.25% | -3.43% | > 46 µM | > 9.22 µM | inactive | inactive | 0.501 µM (active) | – | – |
| NC(=O)c1csc(-c2ccc(CO)o2)n1 | > 11.4 µM | -2.81% | inactive | 10.7% | 13.2% | > 46 µM | > 9.22 µM | inactive | inactive | inactive | – | – |
| O[C@@H]1[C@@H](OCc2ccccc2)OC[C@H](O)[C@@H]1O | > 11.4 µM | 17.3% | inactive | -8.65% | 4.2% | > 46 µM | > 9.22 µM | inactive | inactive | inactive | – | – |
| CC(C)(C)c1ccc(OCC(=O)O)c(Cl)c1 | > 11.4 µM | -2.54% | inactive | 10.5% | -5.16% | > 46 µM | > 9.22 µM | inactive | inactive | inactive | – | – |
| Cn1c(=O)c2[nH]c(CCCCC(=O)O)nc2n(C)c1=O | > 11.4 µM | 1.28% | 0.794 µM (active) | 6.73% | 1.27% | > 46 µM | > 9.22 µM | inactive | inactive | inactive | – | – |
| Cc1cn(CC[C@H](N)C(=O)O)c(=O)[nH]c1=O | > 11.4 µM | 0.888% | inactive | -6.68% | 16.3% | > 46 µM | > 9.22 µM | inactive | inactive | inactive | – | – |
